tim23-1 inh: tim23-1 yeast growth inhibition; S. cerevisiae tim23-1 growth, BacTiter-Glo luminescence, 24 h; inhibition, % at 20 µM; 330,000 compounds, 1.3% hits; AID 463212;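 active means growth inhibition of the mutant yeast at or above 50%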;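 further: temperature-sensitive mutant grown at 25 °C; plate controls were DMSO-treated mutant yeast for no effect and medium wells lacking yeast for full effect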
Rce1 inh: inhibitors of yeast Ras-converting enzyme. Q03530. yeast membranes, quenched prenylated peptide cleavage fluorescence. calls only. 290,000 compounds, 0.27% hits. AID 2563;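 active means fall in fluorescence gain of 50% or more versus controls, with final raw signal at or below 3038400; inconclusive means same 50% fall but final raw signal above 3038400; inactive means fall in fluorescence gain under 50%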;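 further: plate controls were neutral control wells for no effect and wells lacking membranes for full effect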
Target sequence (Q03530 whole entry, looked up): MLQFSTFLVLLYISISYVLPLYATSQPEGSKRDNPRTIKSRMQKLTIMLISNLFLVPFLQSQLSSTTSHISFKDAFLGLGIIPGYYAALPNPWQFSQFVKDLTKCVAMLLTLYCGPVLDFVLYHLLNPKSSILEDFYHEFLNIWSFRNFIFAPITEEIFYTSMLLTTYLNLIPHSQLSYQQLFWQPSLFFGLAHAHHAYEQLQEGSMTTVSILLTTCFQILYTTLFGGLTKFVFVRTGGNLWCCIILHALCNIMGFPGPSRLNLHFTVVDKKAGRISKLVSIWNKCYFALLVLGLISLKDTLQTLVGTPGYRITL
PfHsp90 set2: growth inhibition of yeast expressing Plasmodium Hsp90; S. cerevisiae expressing PfHsp90, BacTiter-Glo ATP, 48 h; yeast lacking PDR1 and PDR3 efflux regulators; inhibition, % at 9.4 µM; 310,000 compounds, 0.32% hits;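 active means every replicate shows inhibition above about 80%, whatever the replicate mean, limit read from the data; inconclusive means mean inhibition reaches the set limit but some replicate falls short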;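 further: 0% = DMSO neutral controls and 100% = 20 µM radicicol positive controls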
tim10-1 inh: inhibits growth of tim10-1 mutant yeast | S. cerevisiae tim10-1 ts strain growth, BacTiter-Glo, 24 h | inhibition, % at 20 µM | 330,000 compounds, 2.2% hits;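 active means inhibition of at least 40%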;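 further: mutant grown at 25 °C; 0% = DMSO wells with yeast and 100% = wells holding no yeast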
TIM10 inh: growth inhibitors of TIM10 yeast strain | S. cerevisiae TIM10 strain growth, BacTiter-Glo luminescence, 24 h | inhibition, % at 10 µM | 330,000 compounds, 1.4% hits;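 active means inhibition of 40% or more at the single tested concentration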;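 further: wild-type TIM10 isogenic control strain grown at permissive 25 °C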
* hit, by the source's call; i = inactive; ? = inconclusive; . = not tested or not shown; + = active, no number. Hits are enriched below; roughly 3.7% of the tested compounds scored in any of these assays.

SMILES	tim23-1 inh	Rce1 inh	PfHsp90 set2	tim10-1 inh	TIM10 inh
CC(C)(C=O)C1=CC(=O)c2ccccc2C1=O	.	.	105.7*	.	.
O=C1NC(c2ccc(Br)cc2)Nc2ccccc21 (configuration not stated)	30.1	+	-6.7	24.4	-8.6
Cc1nn(-c2ccccc2)c2sc(-c3n[nH]c(=S)o3)cc12	-0.6	i	-2.5	17.5	-32.7
c1ccc(-c2nnc(-c3ccncc3)nc2-c2ccccc2)cc1	11.6	+	3.3	0.0	-12.7
Cc1nc2cccc(C)n2c(=O)c1Cl	-0.5	i	-1.5	5.7	-4.4
CCCCOC(=O)Nc1nc(C)c(C(=O)OCC)s1	13.1	+	9.0	24.8	29.2
O=c1[nH]c(Nc2ccccn2)cc2ccccc12	19.0	+	4.7	-58.8	9.8
Cc1nc(NC(=O)c2ccccc2)sc1-c1csc(NCc2ccccc2)n1	42.9	i	-27.9	23.6	18.6
CCN(CC(=O)NCc1ccc(Cl)cc1)C(=O)CSc1cc(C)ccc1C	19.4	i	6.2	8.5	-6.2
CC(Sc1nc(-c2ccc(F)cc2)cs1)C(=O)Nc1ccc(Cl)cn1 (configuration not stated)	12.8	i	-6.2	10.1	4.9
CC(=O)C1C(=O)C=C(c2cccs2)CC1c1ccccc1 (configuration not stated)	13.3	i	-12.8	12.9	13.2
Cc1ccccc1NS(=O)(=O)c1ccc(C(=O)NCC(c2ccccc2)N(C)C)cc1 (configuration not stated)	-2.5	+	-0.8	1.0	-2.7
Fc1ccc(-c2cc3nc(-c4ccccc4)cc(N4CCN(CCN5CCOCC5)CC4)n3n2)cc1	.	+	-3.4	.	.
CCCc1ccc(C#N)c(SC2CC(=O)N(c3ccc(OC)cc3)C2=O)n1 (configuration not stated)	9.6	i	6.3	5.6	10.2
CCOC(=O)c1c(-c2ccccc2)oc2ccc(OCC(O)CNCCN(C)C)cc12 (configuration not stated)	-27.6	+	46.3	7.2	4.4
CC(C)[C@H](NC(=O)c1ccco1)C(=O)N(C)Cc1ccc(C(F)(F)F)cc1	24.5	.	-16.7	21.2	6.1
O=C(NNC1=C(C(=O)C(F)(F)F)CCC1)c1ccc(Br)cc1	39.9	i	130.2*	0.1	11.8
C=CCn1c(C)cc(C(=O)CSc2nnc(NC(C)C)s2)c1C	-9.0	i	10.3	-32.6	-8.6
Cc1ccc2nc(-c3ccc(NS(=O)(=O)c4ccc(F)cc4)cc3)sc2c1	32.5	?	108.9*	32.1	15.8
COC(=O)c1sc2cnccc2c1N	6.2	+	1.4	3.8	-10.7
O=[N+]([O-])/C=C\c1ccc(N2CCCC2)c(F)c1	.	i	105.5*	.	.
O=C(Cc1ccc(S(=O)(=O)N2CCOCC2)s1)Nc1ccc(S(=O)(=O)N2CCCCC2)cc1	3.3	i	-5.0	8.4	21.2
O=C(OC[C@@H]1CCCN2CCCC[C@H]12)c1cc2ccccc2oc1=O	0.4	+	15.9	10.6	9.1
Cc1cc(C)nc(SC2CC(=O)N(c3ccc(Br)cc3)C2=O)n1 (configuration not stated)	18.6	i	-1.6	22.8	6.1
Cc1sc2ncnc(N/N=C/c3cccc(O)c3)c2c1C	-24.4	i	4.0	-10.2	12.7
SMILES	tim23-1 inh	Rce1 inh	PfHsp90 set2	tim10-1 inh	TIM10 inh
NC(=Nc1nc(-c2ccccn2)cc2ccccc12)c1ccccn1	.	.	142.1*	.	.
c1cnn(Cc2cnc(N3CCOCC3)s2)c1	-3.0	+	-4.3	-1.3	-5.9
CCN(CC)C1CC(=O)N(c2ccc(Br)cc2)C1=O (configuration not stated)	30.0	i	112.1*	28.4	25.1
C[C@@]12CCC=C[C@H]1[C@H](c1ccc(/C=C/c3ccccc3)cc1F)N(Cc1ccccc1)C2=O	33.4	+	19.8	25.1	14.5
CC(C)C[C@H](NC(=O)N1CC(=O)Nc2ccccc21)C(=O)N1CCC(C(=O)O)CC1	-1.5	i	2.5	0.3	-3.3
CCNc1nc(NC(C)C)nc(N(C#N)C(C)C(=O)N(CC)CC)n1 (configuration not stated)	10.1	i	.	-0.5	7.8
Cc1ccc(S(=O)(=O)N/N=C/c2cc(Br)ccc2O)cc1	35.9	i	-3.6	23.2	8.7
COc1ccccc1C(=O)NNC(=S)NC(=O)c1cccs1	9.4	i	91.7*	0.2	0.9
CN1C(=O)/C(=N/OC(=O)c2ccccc2)c2ccccc21	-20.2	i	137.4*	-24.7	19.2
CCSc1nc2c(c(=O)[nH]1)C(c1ccccn1)C1=C(CC(C)(C)CC1=O)N2 (configuration not stated)	0.7	+	-12.0	15.8	-13.5
NNC(=O)CN1CCN(c2ncc(C(F)(F)F)cc2Cl)CC1	-7.4	i	22.6	16.6	8.8
COc1ccc(CNC(=O)[C@H](C)N2C(=O)N3CCc4c([nH]c5ccccc45)[C@@]3(C)C2=O)cc1OC	7.5	i	2.6	1.5	-1.9
COc1ccccc1CNC(=O)C(=O)NCCC1CCCCN1S(=O)(=O)c1ccccc1 (configuration not stated)	6.4	i	12.6	5.6	0.9
CCN(CC)CCNC(=O)c1[nH]c2ccc(OCc3ccccc3)cc2c1C	18.5	+	-7.1	28.1	14.3
COc1ccc2nc(C)cc(SCC(=O)N/N=C/c3ccco3)c2c1	23.9	i	-43.8	22.9	-2.6
c1ccc(N=Nc2ccc3cccccc2-3)cc1	19.1	i	-0.7	15.7	10.5
O=S(=O)(Cc1ccccc1Cl)N1CCCCC1	6.3	i	-10.0	18.7	15.4
COc1ccc2c3c(ccc2c1)C(=O)/C(=C/O)CC3	.	.	106.6*	.	.
O=C(O)c1ccc(N/N=C/c2ccc(-c3cc(Cl)ccc3Cl)o2)cc1	23.3	i	-39.2	-3.3	-9.6
COc1ccc(C2C3=C(CC(C)(C)CC3=O)Nc3n[nH]c(C)c32)cc1 (configuration not stated)	0.0	+	0.7	6.3	2.2
CC(C)CC(=O)c1c[nH]c(C(=O)N2CCN(Cc3ccccc3)CC2)c1	8.0	i	20.0	26.0	0.4
Cc1cc(C)n2c(nc3ccccc32)c1C(=O)NCc1ccccc1	35.6	+	3.8	-9.5	11.1
Cc1cc(NC(c2cccnc2)c2ccc3cccnc3c2O)no1 (configuration not stated)	11.4	i	-16.1	30.7	-39.9
CCOC(=O)C[n+]1ccc2c([nH]c3ccccc32)c1C	-4.3	+	-27.2	-4.6	-2.2
COC(=O)c1nc(N)sc1-c1ccc(OC)cc1	2.4	i	-14.4	15.6	7.6

Assay outcomes (PubChem)
